Growth data for 15 compounds are collected here from PubChem BioAssay (NCI).

Each structure is given as a SMILES string. About 83,000 compounds went through this panel and 20% of them were active in at least one assay; those are over-represented in the sample as a whole.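 Testing used 96-well plates and a 48-hour single-concentration exposure. Example: -40 means 40% of the starting cells died.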 Values without a mark were called inactive. The source made the active and inactive calls. Rule for the calls: active = growth percent below 10; inactive = the rest.

Common to all, as to assay: NCI-60 one-dose screen, 48 h (100 = growth as untreated, 0 = no growth, -100 = all killed)
Details in all cases: 10 µM unless noted

Experiment [1] relates to HCT-15 colon.
For experiment [2], the system named is HT29 colon.
Experiment [3] deals with SNB-75 CNS.
Experiment [4] relates to SNB-19 CNS.
Experiment [5] deals with U251 CNS.
Experiment [6] relates to PC-3 prostate.
Experiment [7] concerns UACC-62 melanoma.
Experiment [8] concerns LOX IMVI melanoma.
For experiment [9], the system named is SK-MEL-28 melanoma.

On to `COc1cc(C(=O)Oc2ccccc2OC(=O)c2cc(OC)c(OC)c(OC)c2)cc(OC)c1OC`, for which the growth in [1] was 99.4%; in experiment [2] it was 110%; in experiment [3], 95.3%; in [4], 97%; in experiment [5], 104%; in [6], 88.8%. Besides, the growth in experiment [7] is 103%; in experiment [8], 94.9%; in experiment [9] it was 120%.
Consider `Clc1ccc2c(NCCNc3nc(N4CCCCC4)nc4ccccc34)ccnc2c1`, for which the growth is -30.1% (active) in experiment [1]; -28% (active) in [2]; -23.2% (active) in experiment [3]; 13.2% in [4]; -81.7% (active) in [5]; 9.71% (active) in [6]. The growth in experiment [7] is -90.7% (active); in [8], -83.6% (active); in [9] it was -79.2% (active).
On to `N#Cc1nnn(-c2ccc(S(N)(=O)=O)cc2)c1NCC(=O)c1ccccc1`, for which the growth in experiment [1] was 98.3%; in experiment [2], 95.5%; in experiment [3], 80%; in [4], 92.2%; in experiment [5], 93.6%; in experiment [6], 84.1%. Further, the growth in experiment [7] was 96%; in [8] it was 94.1%; in experiment [9] it was 111%.
Consider `CCN=C1C=CC(=C(c2ccc(N)cc2)c2ccc(N(CC)CC)c(C)c2)C=C1`, for which the growth was 7.26% (active) in [1]; 5.82% (active) in experiment [2]; -28.4% (active) in [3]; 11.5% in experiment [4]; -19% (active) in [5]; -5.29% (active) in experiment [6]. The growth was -36.6% (active) in experiment [7], -56.2% (active) in [8] and -19.1% (active) in [9].
For `O=C1NC(=O)C(c2ccc(Cl)cc2Cl)N1` (stereo not given), the growth in [1] was 108%; in [2], 106%; in [3] it was 92.7%; in [4], 97.1%; in experiment [5], 103%; in experiment [6], 104%. In addition, the growth in experiment [7] was 97.7%; in [8], 104%; in experiment [9], 112%.
Consider `OCC(O)c1nc2ccc3[nH]ncc3c2c2c1CCCC2` (stereo not given), for which the growth in experiment [1] is 5.03% (active); in [2], 9.08% (active); in experiment [3], -60.8% (active); in experiment [4] it was 7.63% (active); in experiment [5], 7.68% (active); in experiment [6], 9.74% (active). Moreover, the growth in [7] was -8.7% (active); in experiment [8] it was 2.42% (active); in [9] it was -3.58% (active).
As to `COc1cc2c(cc1-c1c(C)noc1C)ncc1nc(-c3ccccn3)n([C@H](C)COC(F)F)c12`, the growth in experiment [1] is 23.2%; in experiment [2] it was 24.2%; in [3] it was 34%; in experiment [4], 60.2%; in experiment [5], 48.8%; in [6] it was 34%. For the same compound, the results for the growth in experiment [7], in [8] and in experiment [9] were 23.9%, 20.9% and 67.3%, respectively.
Turning to `CCCCCCN(CCCCCC)CCC(O)c1ccc2ccccc2c1` (stereo not given), the growth is 48.1% in experiment [1]; 27.7% in experiment [2]; 68.2% in experiment [3]; 78.5% in [4]; 62.7% in experiment [5]; 48.6% in experiment [6]. The values for the growth in [7], in [8] and in experiment [9] were 77.3%, 40.5% and 88.1%, respectively.
Turning to `COc1cc(-c2nn(-c3ccc(C(=O)O)cc3)cc2C(=O)O)ccc1O`, the growth was 48.6% in [1]; 110% in experiment [2]; 36.6% in experiment [3]; 58.4% in [4]; 78.5% in experiment [5]; 66.9% in [6]. Also, the growth is 90% in [7], 44.4% in experiment [8] and 63.5% in experiment [9].
As to `O=C(Cc1ccc(/C=C/C(=O)c2ncc[nH]2)cc1)Nc1ccccc1`, the growth in experiment [1] was 12.9%; in experiment [2] it was 4.83% (active); in experiment [3], 58.4%; in experiment [4] it was 22.6%; in experiment [5] it was 11.3%; in [6], 57.1%. For the same compound, the values for the growth in experiment [7], in [8] and in [9] were 68.5%, 10.1% and 98.9%, respectively.
Turning to `COc1cc(/C=C/c2cc(/C=C/c3ccc(O)c(OC)c3)n(-c3c(Cl)cccc3Cl)c(=O)n2)ccc1O`, the growth in experiment [1] is 10.3%; in [2], -30.4% (active); in [3] it was 49.4%; in experiment [4] it was 34.1%; in [5], 8.54% (active); in experiment [6] it was 34.9%. In addition, the growth was 38.2% in experiment [7], 2.83% (active) in [8] and 17.6% in experiment [9].
`COc1ccc2cc(-c3nn(-c4ccc(C(=O)O)cc4)cc3CO)ccc2c1`: the growth in [1] is 98.1%; in experiment [2], 98.7%; in [3], 80.9%; in experiment [4] it was 103%; in experiment [5] it was 104%; in experiment [6], 98.7%. The growth was 103% in experiment [7], 101% in [8] and 112% in experiment [9].
As to `CC1C(/C=N/Nc2ccccc2)C(C#N)(C#N)C1(C#N)C#N` (stereo not given), the growth in experiment [1] is 69.2%; in experiment [2] it was 97.6%; in [3], 71.7%; in [4] it was 98.6%; in [5], 101%; in [6], 65.9%. In addition, the results for the growth in [7], in experiment [8] and in experiment [9] were 5.25% (active), 38.7% and 100%, respectively.
As for `CSc1ccc(SC2c3ccc(C)cc3Oc3nc(N)c(C#N)c(N)c32)cc1` (stereo not given), the growth in experiment [1] is -74.3% (active); in experiment [2], -65.1% (active); in experiment [3], -36.4% (active); in experiment [4], -96% (active); in experiment [5], -90.8% (active); in [6] it was -76.2% (active). For the same compound, the results for the growth in [7], in experiment [8] and in experiment [9] were -75.1% (active), -92.6% (active) and -86.7% (active), respectively.
Take `O=C(CN1CCCCC1)Nc1ccc2oc(=O)ccc2c1`: the growth is 104% in [1]; 104% in experiment [2]; 95.6% in [3]; 98.4% in experiment [4]; 102% in experiment [5]; 86.8% in experiment [6]. Besides, the growth in experiment [7] was 97.7%; in experiment [8] it was 96.6%; in experiment [9], 121%.
